Data on 30 compounds can be found in PubChem BioAssay (NCI).

“And” between values parts separate entries of the source, which are not always exact repeats. Equal entries are not always repeated. About 79,000 compounds went through this panel and 15% of them were active in at least one assay; those are over-represented in the sample as a whole. The source holds several records for some structures; these can differ, active in one and inactive in another. The source made the active and inactive calls. No stated cut-off is given here; in the data, active means growth inhibition above about 70%; inactive means the rest.

The first test is described as follows: NCI Yeast Anticancer Drug Screen. Data for the rad50 strain (AID 155).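 Further: 0% = growth of vehicle-only cultures of the same strain.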 To be noted: S. cerevisiae rad50 strain growth inhibition; at 50.0 µM; stronger effect = higher value. Summed up:
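Inhibition values express reduced yeast growth in compound-treated cultures relative to vehicle-treated controls.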
Turning to `COc1ccc(/C(=N/O)c2ccccc2C2=Nc3ccccc3C(NCc3ccccc3)O2)cc1C` (stereo not drawn), the growth inhibition was 94.9% (active). Same read-out and setting: to `CCCC(=O)OC(OC(=O)CCC)c1ccc([N+](=O)[O-])o1` belongs 63.9% (inactive); to `O=C(/C(=C/c1ccccc1)CBr)c1ccccc1`, 66.5% (inactive) and 79.2% (active).

On to `O=C(Cc1ccccc1F)NC1=C(Cl)C(=O)c2ccccc2C1=O`, for which the growth inhibition is 30.8% (inactive).

Regarding `Cc1cccc(N2CCN(C(=O)/C(=C/c3ccccc3)NC(=O)c3ccccc3)CC2)c1`, the growth inhibition was 12.3% (inactive). For the compound `OCC(O)C(O)C(O)C(O)c1nc2ccccc2[nH]1` (stereo not drawn), the growth inhibition is 4% (inactive) [middle of 5 runs].

As for `c1cc(Nc2ccc3c(c2)OCO3)c2cc(C3CCCCC3)ccc2n1`, the growth inhibition was 99.3% (active). Regarding `Cc1ccc2nc(N/N=C/c3ccc(C)s3)cc(C)c2c1`, the growth inhibition is 89.7% (active).

On to `COc1cc(NCCCCCNC(C)C)c2ncccc2c1Cl`, for which the growth inhibition was 49.7% (inactive). Turning to `COc1ccc2cc(CN3CCC(C4CCN(Cc5ccc6cc(OC)ccc6c5)CC4)CC3)ccc2c1`, the growth inhibition is 88.8% (active).

On to `CC(=O)O/N=C/c1c2ccccc2cc2ccccc12`, for which the growth inhibition was 15.2% (inactive). Turning to `CC[C@@]1(OC(=O)CN(C)C)C(=O)OCc2c1cc1n(c2=O)Cc2cc3ccccc3nc2-1`, the growth inhibition is 96.8% (active). On the same count and under the same terms, to `CC1(C)CC(=O)C(C(CC(c2ccccc2)c2cc3c(cc2O)OCO3)C2=C(O)CC(C)(C)CC2=O)=C(O)C1` (stereo not drawn) belongs 94.8% (active); to `CCCCCCC(CCl)c1sc(-c2csc(CCNC(=O)OC(C)(C)C)n2)nc1C(=O)OC` (stereo not drawn), -2.85% (inactive); to `CCOC(=O)C1=C(C)NC(C)=C(C(=O)OCC)C1c1cccc([N+](=O)[O-])c1`, 90.8% (active).

Regarding `Cc1ccc2c(/C=C/c3ccc(N(C)C)cc3)ccnc2c1C`, the growth inhibition was 71.4% (active). Regarding `Cc1cc(SC#N)ccc1O`, the growth inhibition was 92.6% (active) and 86.2% (active) and 91.6% (active).

For the compound `O=C1C(Br)=CC(Br)(Br)C=C1Br`, the growth inhibition was 90.8% (active).

The same test, now with this note: S. cerevisiae rad50 strain growth inhibition; at 100.0 µM; stronger effect = higher value.
As for `CNC(=O)OCc1c(COC(=O)NC)c(C)n(-c2ccc(Cl)c(Cl)c2)c1C`, the growth inhibition was 97% (active).

Consider `COc1ccc2nc(N/N=C/c3sccc3C)cc(C)c2c1`, for which the growth inhibition was 94% (active).

For `O=C(O)/C=C\C(=O)NNc1ccc(Br)cc1`, the growth inhibition is 99% (active). For `S=c1[nH]nc(Cc2ccccc2)c(=S)[nH]1`, the growth inhibition is 95% (active). On to `COc1ccc2nc3cccc([N+](=O)[O-])c3c(NCCCO)c2c1`, for which the growth inhibition is 97% (active). As to `CCN(CC)CCSc1c2ccccc2nc2cc(NCC(=O)Nc3ccccc3-c3ccccc3NC(=O)CNc3ccc4c(SCCN(CC)CC)c5ccccc5nc4c3)ccc12`, the growth inhibition was 95% (active). For the compound `Cc1ccc(N(C=O)c2c([N+](=O)[O-])cc([N+](=O)[O-])c3c2=[N+]([O-])CN=3)cc1`, the growth inhibition was 98% (active). As to `COc1ccc(C(=O)OCCc2ccccc2)cc1`, the growth inhibition was 9% (inactive). As to `COc1ccc(C(=O)NCCN(C)C)c2nc3ccccc3cc12`, the growth inhibition was 94% (active). For `NCC(O)CSCc1ccc(Cl)cc1` (stereo not drawn), the growth inhibition is 17% (inactive). Regarding `CN(C)/N=N/c1nc[nH]c1C(N)=O`, the growth inhibition was 97% (active).

With `O=c1[nH]c(=O)n(CCCO)cc1F`, the growth inhibition is -13% (inactive).

Regarding `COc1ccc(/C(=N/O)c2ccccc2C2=Nc3ccccc3C(NCc3ccccc3)O2)cc1C` (stereo not drawn), the growth inhibition is 94% (active). With `CCCC(=O)OC(OC(=O)CCC)c1ccc([N+](=O)[O-])o1`, the growth inhibition is 83% (active). Regarding `O=C(/C(=C/c1ccccc1)CBr)c1ccccc1`, the growth inhibition is 99% (active). For `O=C(Cc1ccccc1F)NC1=C(Cl)C(=O)c2ccccc2C1=O`, the growth inhibition is 37% (inactive). With `Cc1cccc(N2CCN(C(=O)/C(=C/c3ccccc3)NC(=O)c3ccccc3)CC2)c1`, the growth inhibition is 68% (inactive). For `c1cc(Nc2ccc3c(c2)OCO3)c2cc(C3CCCCC3)ccc2n1`, the growth inhibition was 73% (active). Same read-out and setting: to `Cc1ccc2nc(N/N=C/c3ccc(C)s3)cc(C)c2c1` belongs 93% (active); to `COc1cc(NCCCCCNC(C)C)c2ncccc2c1Cl`, 24% (inactive). Same read-out and setting: then `COc1ccc2cc(CN3CCC(C4CCN(Cc5ccc6cc(OC)ccc6c5)CC4)CC3)ccc2c1`, with 97% (active); and `CC(=O)O/N=C/c1c2ccccc2cc2ccccc12`, with 62% (inactive); and `CC[C@@]1(OC(=O)CN(C)C)C(=O)OCc2c1cc1n(c2=O)Cc2cc3ccccc3nc2-1`, with 97% (active).

Consider `CC1(C)CC(=O)C(C(CC(c2ccccc2)c2cc3c(cc2O)OCO3)C2=C(O)CC(C)(C)CC2=O)=C(O)C1` (stereo not drawn), for which the growth inhibition was 83% (active).

Consider `CCCCCCC(CCl)c1sc(-c2csc(CCNC(=O)OC(C)(C)C)n2)nc1C(=O)OC` (stereo not drawn), for which the growth inhibition is 97% (active).
